The record followed here is PubChem BioAssay (EPA / NIEHS).

The structures appear in SMILES notation. Several values for one entry are separate records, joined by “and”; a condition that tells them apart may be missing. Equal values may be shown once. More than one record can exist for a structure, and the calls need not agree. Activity calls are given as the source filed them. The calls were made as follows: active = hit-call score of the fitted dose curve at least 0.9, where 1 is the maximum; inactive = score below 0.9.

Read-out in the assay: Monocyte Chemoattractant Protein-1 (MCP1), CCL2 (gene 6347)
Kind of assay: BSK_IMphg_MCP1: BioMAP Diversity Plus: IMphg Assay for Monocyte Chemoattractant Protein-1 (MCP1) Biomarker Activity (AID 2284253). The settings on record: primary human endothelial cells with macrophages. The method, then:
BSK_IMphg is a cell-based, multiplexed-readout assay that uses venular endothelial cells and macrophages, a human vascular primary cell, with measurements taken at 24 hours after chemical dosing in a microplate: 96-well plate.BSK_IMphg_MCP1 is an assay component measured in the BSK_IMphg assay. It measures MCP-1 antibody related to regulation of gene expression using ELISA technology.Data from the assay component BSK_IMphg_MCP1 was analyzed at the endpoint, BSK_IMphg_MCP1, in the positive analysis fitting direction relative to DMSO as the negative control and baseline of activity. Using a type of binding reporter, gain or loss-of-signal activity can be used to understand protein changes. To generalize the intended target to other relatable targets, this assay endpoint is annotated to the 'cytokine' intended target family, where the subfamily is 'chemotactic factor'.
The levels of cell surface (or secreted, indicated by the prefix "s") biomarker endpoints were measured by ELISA. Overt cytotoxicity to cells in confluent adherent cultures (all systems other than the BT system) was assessed by measuring total protein levels using sulforhodamine B (SRB) staining in parallel cultures at the time of biomarker measurements, indicated as SRB endpoints. For proliferation assays for adherent cell types, individual cell types are cultured at sub-confluence and relative cell numbers quantified by SRB staining at time points optimized for each system (48 h: 3C and CASM3C systems; 72 h: BT and HDF3CGF systems; 96 h: SAg system). SRB was performed by staining cells with 0.1% SRB after fixation with 10% TCA and reading wells at 560 nm.Viability and proliferation of PBMC (T cells) was quantified by Alamar Blue reduction for the SAg and BT systems. For PBMC viability (referred to as PBMC Cytotoxicity within the assay endpoint names), cells were plated (75,000/well in a 96-well plate) and then chemical samples added for 1 h before addition of activators, SEB and TSST-1 (20 ng/mL final concentration each). Cells were incubated for 90 h. Then, Alamar Blue (20 uL/well) (Invitrogen, Cat DAL1100) was added for 6 h, and the plates were read with a fluorescence microplate reader at 546/580 nm (excitation/emission). For PBMC proliferation, cells were plated and activated as above but incubated for only 16 h prior to addition of Alamar Blue. Plates were read after 6 h.
On to `OCC(O)CC(F)(F)C(F)(F)C(F)(F)C(F)(F)F` (stereo not given), for which the result was inactive.

Consider `O=C(O)C(F)(F)OC(F)(F)C(F)(F)OC(F)(F)C(F)(F)OC(F)(F)F`, for which the result was inactive.

Regarding `C[Si](Cl)(Cl)CCC(F)(F)C(F)(F)C(F)(F)C(F)(F)C(F)(F)C(F)(F)F`, the outcome was inactive.

In the case of `O=S(=O)(Cl)C(F)(F)C(F)(F)C(F)(F)C(F)(F)C(F)(F)C(F)(F)C(F)(F)C(F)(F)F`, the result was inactive.

With `O=S(=O)(O)CCC(F)(F)C(F)(F)C(F)(F)C(F)(F)F`, the result was inactive.

With `FC(F)(F)C(F)(F)C(F)(F)C(F)(F)C(F)(F)C(F)(F)C(F)(F)CCI`, the outcome was inactive.

With `OCC(F)(F)C(F)(F)C(F)(F)C(F)(F)C(F)(F)C(F)(F)CO`, the result was inactive.

With `C=CC(=O)OCC(F)(F)C(F)(F)C(F)(F)COC(=O)C=C`, the AC50 (usually the concentration at which the activity in the assay is half-maximal) is 37.9 µM (active) and 36.8 µM (active).

Turning to `NC(=O)C(F)(F)C(F)(F)C(F)(F)C(F)(F)C(N)=O`, the outcome was inactive.

With `O=C(O)CCC(F)(F)C(F)(F)C(F)(F)F`, the outcome was inactive.

Turning to `OCC(O)CC(F)(F)C(F)(F)C(F)(F)C(F)(F)C(F)(F)C(F)(F)C(F)(F)C(F)(F)F` (stereo not given), the outcome was inactive.

Consider `OCCCC(F)(F)C(F)(F)C(F)(F)C(F)(F)C(F)(F)C(F)(F)C(F)(F)C(F)(F)F`, for which the AC50 was 18.5 µM (active) and 21.1 µM (active).

Take `C=CC(=O)OCCC(F)(F)C(F)(F)C(F)(F)C(F)(F)F`: the result was inactive.

Turning to `CNS(=O)(=O)C(F)(F)C(F)(F)C(F)(F)C(F)(F)C(F)(F)C(F)(F)C(F)(F)C(F)(F)F`, the result was inactive.

With `CCN(CCO)S(=O)(=O)C(F)(F)C(F)(F)C(F)(F)C(F)(F)C(F)(F)C(F)(F)C(F)(F)C(F)(F)F`, the result was inactive.

Take `NC(=O)C(F)(F)C(F)(F)C(F)(F)F`: the outcome was inactive.

On to `NC(=O)C(F)(F)C(F)(F)C(F)(F)C(F)(F)C(F)(F)C(F)(F)C(F)(F)F`, for which the result was inactive.

Consider `CN(C(=O)C(F)(F)C(F)(F)C(F)(F)F)[Si](C)(C)C`, for which the outcome was inactive.

As to `CO[Si](C)(CCC(F)(F)C(F)(F)C(F)(F)C(F)(F)C(F)(F)C(F)(F)F)OC`, the outcome was inactive.

In the case of `O=C(O)CCC(F)(F)C(F)(F)C(F)(F)C(F)(F)C(F)(F)C(F)(F)C(F)(F)F`, the outcome was inactive.

In the case of `OC(O)C(F)(F)C(F)(F)F`, the result was inactive.

For `O=C(O)C(F)(F)C(F)(F)C(F)(F)OC(F)(F)F`, the outcome was inactive.

On to `O=C(O)C(F)(F)C(F)(F)C(F)(F)OC(F)(C(F)(F)F)C(F)(F)F`, for which the outcome was inactive.

Turning to `O=S(=O)(O)CCC(F)(F)C(F)(F)C(F)(F)C(F)(F)C(F)(F)C(F)(F)C(F)(F)C(F)(F)F`, the outcome was inactive.

As to `O=C(O)C(F)(F)C(F)(F)C(F)(F)C(=O)O`, the result was inactive.

For `NCC(F)(F)C(F)(F)C(F)(F)C(F)(F)C(F)(F)C(F)(F)C(F)(F)C(F)(F)F`, the result was inactive.

With `CCOC(=O)CC(=O)C(F)(F)C(F)(F)F`, the outcome was inactive.

As to `NC(=O)C(F)(F)C(F)(F)C(F)(F)C(F)F`, the result was inactive.

As to `O=C(O)C(F)(F)C(F)(F)C(F)(F)C(F)(F)C(F)(F)C(F)(F)C(F)F`, the outcome was inactive.

Turning to `COC(F)(C(F)F)C(F)(F)F` (stereo not given), the outcome was inactive.

Regarding `NC(O)(C(F)(F)F)C(F)(F)F`, the result was inactive.

Take `NCC(F)(F)C(F)(F)C(F)(F)C(F)(F)C(F)(F)C(F)(F)F`: the result was inactive.

On to `O=S(=O)(OCC(F)(F)F)C(F)(F)C(F)(F)C(F)(F)C(F)(F)F`, for which the outcome was inactive.

In the case of `C=C(C)C(=O)OCC(F)(F)C(F)(F)C(F)(F)C(F)F`, the result was inactive.

Turning to `O=C(Cl)C(F)(F)C(F)(F)C(F)(F)C(F)(F)C(F)(F)C(F)(F)F`, the result was inactive.

As for `NS(=O)(=O)C(F)(F)C(F)(F)C(F)(F)C(F)(F)C(F)(F)C(F)(F)F`, the result was inactive and the AC50 was 22.3 µM (active).

For the molecule `FC(F)(F)C(F)(F)C(F)(F)C(F)(F)C(F)(F)C(F)(F)CC[Si](Cl)(Cl)Cl`, the outcome was inactive.

In the case of `FC(F)(F)C(F)(F)C(F)(F)CC1CO1` (stereo not given), the result was inactive.

On to `OCC(F)(F)C(F)(F)C(F)(F)CO`, for which the result was inactive.
